Measured values: PubChem BioAssay (NCI)
About 83,000 compounds went through this panel and 20% of them were active in at least one assay; those are over-represented in the sample as a whole.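 Single-dose data. Exposure time 48 hours. Values below 10 considered active.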 Values without a mark were called inactive.

system: OVCAR-5 ovarian; experiment: NCI-60 one-dose screen, 48 h (100 = growth as untreated, 0 = no growth, -100 = all killed); settings: 10 µM unless noted

Row | Compound | growth
1 | C#C[C@]1(O)CC[C@H]2[C@@H]3CC=C4c5sc(Nc6cccc(C)n6)nc5CC[C@]4(C)[C@H]3CC[C@@]21C | 56.4%
2 | Clc1ccc(-c2csc(N/N=C/c3nc4ccccc4n3C3CC3)n2)cc1 | 99.7%
3 | O=C(NNc1nc2cc(F)c(F)cc2n2cccc12)c1ccncn1 | 39%
4 | CCn1c2ccc(/C=N/NS(=O)(=O)CCN(C)C)cc2c2cc(/C=N/NS(=O)(=O)CCN(C)C)ccc21 | 100%
5 | COc1ccc(-c2nnc(/N=C3/C(=O)Nc4ccc(Br)cc43)o2)cc1 | 107%
6 | O=C(CCCCCCN1CC(=O)N2[C@@H](c3ccc(Cl)c(F)c3)c3[nH]c4ccccc4c3C[C@H]2C1=O)NO | 87.6%
7 | O=C(N/N=C\c1ccc(Cl)cc1)c1ccc2nc(-c3ccc(Br)cc3)[nH]c2c1 | 36.8%
8 | O=C1CSC(=O)N1Cc1cc2ccccc2nc1Cl | 101%
9 | CCCCSc1nnc(-c2ccc(-c3ccc(Cl)cc3)nc2C)o1 | 101%
10 | COc1ccc(/C=N\NC(=O)c2ccc3nc(-c4ccc(Br)cc4)[nH]c3c2)cc1 | 79.2%
11 | NS(=O)(=O)c1ccc(Nc2nc(N/N=C/c3ccc([N+](=O)[O-])cc3)nc(Nc3ccccc3)n2)cc1 | 82%
12 | COc1cc(NC2=C(Cl)C(=O)c3nc(C)ccc3C2=O)cc(OC)c1 | 22%
13 | Cc1ccc(/C=C/CC(=O)Nc2ccc(C(=O)Nc3ccc(F)cc3N)cc2)cn1 | 55.7%
14 | O=C(c1ccc(O)cc1)[C@@H]1[C@@H]2CCCN2[C@@]2(C(=O)N(C(=O)c3ccc(F)cc3)c3ccccc32)[C@H]1c1ccc(F)cc1 | 111%
